Measured values from PubChem BioAssay AID1347420 (Sanford-Burnham Center for Chemical Genomics, 2020).
“And” between values parts separate entries of the source, which are not always exact repeats. Equal values may be shown once. Screen size: about 1,300 compounds; about 980 (75%) were called active. About 4% were inconclusive and are not listed. This is one part of the list.

The molecules below were run against Sulfhydryl oxidase 1 (Homo sapiens) (UniProt O00391) (assay: QSOX1 enzyme inhibitors, primary screen, biochemical, HyperBlu H2O2 luminescence, HTS (AID 1347420; note: values above 100% were filed as inconclusive)). Conditions: recombinant QSOX1, HyperBlu H2O2 luminescence; at 12.5 µM; hits give high values; active = any value above zero.
Sulfhydryl oxidase 1 (Homo sapiens), sequence (O00391 whole entry, looked up): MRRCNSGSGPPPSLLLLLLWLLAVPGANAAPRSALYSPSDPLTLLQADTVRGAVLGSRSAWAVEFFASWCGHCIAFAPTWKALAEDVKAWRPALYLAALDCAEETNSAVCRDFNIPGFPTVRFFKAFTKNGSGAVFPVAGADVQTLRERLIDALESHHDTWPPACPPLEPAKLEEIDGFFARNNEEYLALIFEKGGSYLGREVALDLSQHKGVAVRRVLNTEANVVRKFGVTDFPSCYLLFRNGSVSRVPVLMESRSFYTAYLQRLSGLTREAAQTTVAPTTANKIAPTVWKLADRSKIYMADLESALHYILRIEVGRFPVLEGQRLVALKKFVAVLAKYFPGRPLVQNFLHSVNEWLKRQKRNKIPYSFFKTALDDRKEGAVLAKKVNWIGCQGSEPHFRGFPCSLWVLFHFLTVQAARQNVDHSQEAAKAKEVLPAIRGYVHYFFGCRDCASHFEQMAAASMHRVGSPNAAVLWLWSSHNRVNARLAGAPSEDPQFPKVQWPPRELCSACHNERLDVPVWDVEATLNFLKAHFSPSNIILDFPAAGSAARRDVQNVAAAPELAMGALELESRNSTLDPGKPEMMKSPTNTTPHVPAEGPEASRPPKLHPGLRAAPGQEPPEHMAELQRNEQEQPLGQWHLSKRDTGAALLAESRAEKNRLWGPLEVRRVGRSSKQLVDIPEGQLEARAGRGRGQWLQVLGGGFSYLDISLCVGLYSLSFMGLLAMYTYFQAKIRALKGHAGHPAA

inhibition, inactive:
CN(C)C(=O)C(CCN1CCC(O)(c2ccc(Cl)cc2)CC1)(c1ccccc1)c1ccccc1 -0.4%, CC(C)NC[C@H](O)COc1cccc2ccccc12 -5.6%, NC(=O)C1=C[N+](=C2OC(COP(=O)(O)OP(=O)([O-])OC[C@H]3O[C@@H](n4cnc5c(N)ncnc54)C(OP(=O)(O)O)[C@H]3O)C(O)C2O)C=CC1 (stereo partly specified) -12.9%, N[C@@H]1CONC1=O -0.9%, O=C1c2ccccc2-c2n[nH]c3cccc1c23 -5.6%, Cn1cnc2c1c(=O)[nH]c(=O)n2C 0%, CN1CCN(CC(=O)N2c3ccccc3C(=O)Nc3cccnc32)CC1 -3.2%, c1cnc(N2CCN(Cc3ccc4c(c3)OCO4)CC2)nc1 -5.6%, COc1cc(Cc2cnc(N)nc2N)cc(OC)c1OC -13.7%, N[C@@H](Cc1cnc[nH]1)C(=O)O -5.8%, N=C(N)c1ccccc1 -0.4%, CCn1cc(C(=O)O)c(=O)c2cc3c(cc21)OCO3 -7.6%

inhibition, active:
O=C(Nc1ccncc1)c1cc([N+](=O)[O-])ccc1Cl 41.9%, Nc1nc2c(ncn2COCCO)c(=O)[nH]1 19.3%, CN(C)CCCC1(c2ccc(F)cc2)OCc2cc(C#N)ccc21 (stereo unspecified) 8.6%, CCN(CC)CCNC(=O)c1cc(Cl)c(N)cc1OC 2.2%, NC(N)=N[C@@H](CCC(=O)O)C(=O)O 10.9%, CCCCCCCCCCC/C=C\C(C)(C)/C=C\CCCC(=O)O 25.2%, CC1COc2c(N3CCN(C)CC3)c(F)cc3c(=O)c(C(=O)O)cn1c23 (stereo unspecified) 5.3%, CCCn1c(=O)c2c(ncn2C)n(CCC)c1=O 11.9%, Nc1ncnc2c1nc(Br)n2C1OC2COP(=O)(O)O[C@@H]2C1O (stereo partly specified) 4.7%, CC(=O)[C@]1(O)Cc2c(O)c3c(c(O)c2[C@@H](O[C@H]2C[C@H](N)[C@H](O)[C@H](C)O2)C1)C(=O)c1ccccc1C3=O 50.8%, CN(C)C(=O)n1nnnc1Cc1ccc(-c2ccccc2)cc1 2.4%, O=C(O)C1CCNCC1 1.7%, OC(CCN1CCCCC1)(c1ccccc1)C1CC2C=CC1C2 (stereo unspecified) 8.3%, CC(C)NCC(O)c1ccc(O)c(O)c1 (stereo unspecified) 29% and 11.6%, NC(N)=Nc1nc(CSCC/C(N)=N/S(N)(=O)=O)cs1 19.1%, CC(=O)N1CCN(c2ccc(OC[C@H]3CO[C@](Cn4ccnc4)(c4ccc(Cl)cc4Cl)O3)cc2)CC1 56.3%, O=C(O)CCc1ccc(NCc2cccc(Oc3ccccc3)c2)cc1 41.7%, COc1ccc(C2CNC(=O)C2)cc1OC1CCCC1 (stereo unspecified) 5.2%, CCCN1C[C@H](CSC)C[C@@H]2c3cccc4[nH]cc(c34)C[C@H]21 31%, COc1ccc(-c2cc3ncc(C)n3c(Nc3ncccc3C(N)=O)n2)cc1OC 20.4%, C[C@@H]1C(=O)NC2=Nc3cccc(Cl)c3CN21 3.4%, Nc1ccc2c3c(cccc13)C(=O)NC2=O 13.7%, CCC1(O)CC2CN(CCc3c([nH]c4ccccc34)[C@@](C(=O)OC)(c3cc4c(cc3OC)N(C)C3[C@]45CCN4CC=C[C@@](CC)([C@@H](OC(C)=O)[C@]3(O)C(=O)OC)[C@H]45)C2)C1 (stereo partly specified) 18.8%, CCCCCCC/C=C\CCCCCCCCC(=O)O 11%, CC(C)ON([C@@H](C(=O)NO)C(C)C)S(=O)(=O)c1ccc(-c2ccccc2)cc1 8.1%, CCCCNC(=O)NS(=O)(=O)c1ccc(C)cc1 10.2%, CC(CCc1ccccc1)NCC(O)c1ccc(O)c(C(N)=O)c1 (stereo unspecified) 12.9%, Nc1nc2ccc(OC(F)(F)F)cc2s1 7.2%, COC(=O)C(C)(N)Cc1ccc(O)cc1 (stereo unspecified) 2.3%, NCCCCN 14.6%, O=c1[nH]c2ccccc2c2ccccc12 10.9%, CC[C@H](NC(=O)c1c(C)c(-c2ccccc2)nc2ccccc12)c1ccccc1 9.3%, N=c1nc(N2CCCCC2)cc(N)n1O 1.6%, c1ccc2c(c1)CCCC2C1=NCCN1 (stereo unspecified) 7.7%, COC1=C(OC)C(=O)c2ccccc2C1=O 37.3%, Nc1nc(OCc2ccccc2)c2[nH]cnc2n1 5.5%, C[C@]12CCC(=O)C=C1CC[C@@H]1[C@@H]2[C@@H](O)C[C@@]2(C)[C@H]1CC[C@]2(O)C(=O)CO 9%, CC(=O)[C@H]1CC[C@H]2[C@@H]3CCC4=CC(=O)CC[C@]4(C)[C@H]3CC[C@]12C 12.3%, N[C@H](CO)C(=O)O 6.6%, CCOC(=O)C1=C(C)NC(C)=C(C(=O)OC)C1c1cccc([N+](=O)[O-])c1 (stereo unspecified) 14%, CC(=O)NNC(=O)N1Cc2ccccc2Oc2ccc(Cl)cc21 17.2%, CCc1c(C)[nH]c2c1C(=O)C(CN1CCOCC1)CC2 (stereo unspecified) 17.7%, CN(C)CCCN1c2ccccc2CCc2ccccc21 31.8%, N=C(N)c1ccc(OCCCCCOc2ccc(C(=N)N)cc2)cc1 14.9%
